The record followed here is the supplement of paper PMC6522484.

Each structure is given as a SMILES string. ± gives the standard deviation of the averaged measurements.

In experiment [1] the test system is DLD1. The experiment can be described thus: cell viability (CellTiter-Glo) relative to plate median (fraction of plate median); higher = more viable cells. The settings on record: 5 µM; treatment time 24 h; reporter: 7TFP. Summed up:
(§1)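 Two independent replicates were averaged for each reported value. Library compounds were applied at a final 5 µM for 24 h to colorectal cancer cell lines stably expressing lentiviral TCF/Wnt firefly luciferase reporters. Firefly luciferase or CellTiterGlo luminescence from each well was normalised to the plate median.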

Another experiment has as its system HCT116. Described as above. The settings on record: 5 µM; treatment time 24 h; reporter: TCF4/Wnt. The method in brief:
as §1

For experiment [2], the system named is SW480. The description is as above. Conditions: 5 µM; treatment time 24 h; reporter: 7TFP. The method in brief:
as §1

Experiment [3] concerns DLD1. The experiment can be described thus: TCF/Wnt firefly luciferase reporter signal relative to plate median (fraction of plate median); higher = higher Wnt reporter signal. The settings on record: 5 µM; treatment time 24 h; reporter: 7TFP. The method in brief:
as §1

In experiment [4] the test system is SW480. The experiment is described as above. Conditions: 5 µM; treatment time 24 h; reporter: 7TFP. The method in brief: as §1

Regarding `O=C(OCC(O)CO)c1ccccc1Nc1ccnc2cc(Cl)ccc12` (stereo not given), the cell viability with DLD1 [1] is 0.984 ± 0.037; in the experiment on HCT116, 1.015 ± 0.0071; in the experiment with SW480 [2], 1.02 ± 0.021. In addition, the results for the “TCF/Wnt firefly luciferase reporter signal” value in the experiment on DLD1 [3] and in the experiment with SW480 [4] were 0.954 ± 0.15 and 0.922 ± 0.044, respectively.
For `COc1ccc2c(c1)c(CC(=O)OCC(=O)O)c(C)n2C(=O)c1ccc(Cl)cc1` the same measures were 0.935 ± 0.073, 0.885 ± 0.082, 0.952 ± 0.04, 1.05 ± 0.16 and 1.07 ± 0.028.
In the same order, the values of `CC(C)CCCC(C)C1CCC2C3CCC4CCCCC4(C)C3CCC12C` (stereo not given) are 1, 0.997 ± 0.033, 0.9585 ± 0.00071, 0.94 ± 0.042 and 1.02 ± 0.014.
In the case of `N#CN=C(NCCCCCCOc1ccc(Cl)cc1)Nc1ccncc1`, the cell viability came to 0.954 ± 0.021 in the experiment with DLD1 [1], 1.01 ± 0.03 in the experiment with HCT116 and 0.87 ± 0.046 in the experiment on SW480 [2]. Besides, the “TCF/Wnt firefly luciferase reporter signal” value stood at 1.15 ± 0.057 in the experiment on DLD1 [3] and 1.14 ± 0.21 with SW480 [4].
In the same order, the values of `CC(=O)OC/C=C(\C)CC/C=C(\C)CC/C=C(\C)CC/C=C(\C)CC/C=C(\C)CC/C=C(\C)CC/C=C(\C)CC/C=C(\C)CCC=C(C)C` are 1.04 ± 0.042, 0.96 ± 0.085, 1.06 ± 0.028, 0.807 ± 0.072 and 1.02 ± 0.057.
In the same order, the values of `CC(C)CCC[C@@H](C)[C@H]1CC[C@H]2[C@@H]3C[C@@H](O)[C@@]4(O)C[C@@H](O)CC[C@]4(C)[C@H]3CC[C@]12C` [CHOLESTAN-3beta,5alpha,6beta-TRIOL] are 0.991 ± 0.041, 0.924 ± 0.083, 0.967 ± 0.016, 0.9 ± 0.086 and 0.891 ± 0.076.
In the same order, the values of `CCCc1nc2c(C)cc(-c3nc4ccccc4n3C)cc2n1Cc1ccc(-c2ccccc2C(=O)O)cc1` are 0.975 ± 0.12, 0.992 ± 0.054, 1.01 ± 0.021, 0.98 ± 0.028 and 1 ± 0.021.
Consider `CN(C)CCN(Cc1cccs1)c1ccccn1`, for which the values for the cell viability in the experiment with DLD1 [1], in the experiment with HCT116 and with SW480 [2] were 1.08 ± 0.028, 1.04 ± 0.18 and 1 ± 0.015, respectively. The results for the “TCF/Wnt firefly luciferase reporter signal” value in the experiment on DLD1 [3] and in the experiment on SW480 [4] were 1.01 ± 0.056 and 1.03 ± 0.028, respectively.
For `C[C@@H]1Cc2cc(O)cc(O)c2C(=O)O[C@H](C)CC(=O)O[C@H](CO)CC(=O)O[C@H](C)Cc2cc(O)cc(O)c2C(=O)O[C@H](C)CC(=O)O1` the same measures were 1.04 ± 0.11, 1.14 ± 0.035, 1.01 ± 0.062, 0.938 ± 0.028 and 1.05 ± 0.05.
For `Nc1ccc(S(=O)(=O)Nc2ncccn2)cc1` the same measures were 0.92 ± 0.032, 1.04 ± 0.069, 0.9685 ± 0.0021, 1.05 ± 0.14 and 1.01 ± 0.083.
Turning to `Nc1ccc(S(=O)(=O)Nc2ccnn2-c2ccccc2)cc1`, the cell viability in the experiment on DLD1 [1] was found to be 1.03 ± 0.058; in the experiment with HCT116, 1 ± 0.052; in the experiment with SW480 [2], 0.939 ± 0.013. The “TCF/Wnt firefly luciferase reporter signal” value is 1 ± 0.011 in the experiment on DLD1 [3] and 1.06 ± 0.057 in the experiment on SW480 [4].
Turning to `C/C=C1\[C@H]2C=C(C)C[C@]1(N)c1ccc(=O)[nH]c1C2`, the cell viability with DLD1 [1] was 0.965 ± 0.064; with HCT116, 0.952 ± 0.016; with SW480 [2], 1.02 ± 0.014. In addition, the “TCF/Wnt firefly luciferase reporter signal” value was found to be 1.1 ± 0.17 with DLD1 [3] and 1 ± 0.16 in the experiment with SW480 [4].
In the same order, the values of `C=C1[C@@H]([C@@]2(C)C=CC(=O)C(C)(C)[C@@H]2CC(=O)OC)CC[C@@]2(C)[C@H](c3ccoc3)OC(=O)[C@H]3O[C@]132` are 0.94 ± 0.021, 1.01 ± 0.039, 1.02 ± 0.021, 0.978 ± 0.19 and 0.996 ± 0.048.
With `CC1(C)C=Cc2c(cc3occ(-c4ccc5c(c4)OCO5)c(=O)c3c2O)O1`, the cell viability with DLD1 [1] came out at 0.951 ± 0.083; in the experiment on HCT116, 0.926 ± 0.17; in the experiment on SW480 [2], 0.952 ± 0.042. Moreover, the “TCF/Wnt firefly luciferase reporter signal” value with DLD1 [3] worked out at 0.909 ± 0.012; with SW480 [4], 1 ± 0.042.
In the same order, the values of `CC(=O)OCC(=O)[C@@]1(O)CC[C@H]2[C@@H]3CC[C@@H]4C[C@H](O)CC[C@]4(C)[C@H]3C(=O)C[C@@]21C` are 0.905 ± 0.11, 1 ± 0.071, 0.939 ± 0.011, 0.968 ± 0.036 and 0.885 ± 0.019.
